The values that follow come from PubChem BioAssay (NCI).

“And” between values parts separate entries of the source, which are not always exact repeats. Equal entries are not always repeated. About 83,000 compounds went through this panel and 20% of them were active in at least one assay; those are over-represented in the sample as a whole.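 48-hour exposure, single concentration, 96-well plates; percent growth endpoint where 0 means no net growth. Active: below 10.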 The source made the active and inactive calls.

Some test systems named below: NCI-H23 lung; NCI-H226 lung; NCI-H322M lung; HOP-62 NSCLC; NCI-H460 lung; HOP-92 NSCLC; NCI-H522 lung; A549/ATCC NSCLC; 786-0 renal; COLO 205 colon; DU-145 prostate; K-562 leukemia; MALME-3M melanoma; MDA-MB-231 breast; RXF 393 renal; SF-268 CNS; SF-295 CNS; SF-539 CNS; UACC-257 melanoma; M14 melanoma.
Holding throughout (assay): NCI-60 one-dose screen, 48 h (100 = growth as untreated, 0 = no growth, -100 = all killed)
Conditions in all cases: 10 µM unless noted

In the case of `O=C(CCl)c1ccc2c(c1)Nc1ccccc1S2`, the growth in the assay on NCI-H23 lung is 90.7% (inactive) and 94.2% (inactive); with NCI-H226 lung it was 89.4% (inactive) and 91.2% (inactive); in the assay on NCI-H322M lung it was 102% (inactive) and 92.7% (inactive); in the assay with HOP-62 NSCLC it was 97.6% (inactive) and 99.8% (inactive); in the assay on NCI-H460 lung it was 110% (inactive) and 105% (inactive); in the assay with HOP-92 NSCLC it was 101% (inactive). Moreover, the growth in the assay on NCI-H522 lung was 66.1% (inactive) and -35.2% (active); in the assay on A549/ATCC NSCLC, 100% (inactive) and 106% (inactive); with 786-0 renal it was 63.6% (inactive) and 79.1% (inactive); with COLO 205 colon it was 110% (inactive) and 86.7% (inactive); with DU-145 prostate, 104% (inactive); in the assay with K-562 leukemia it was 29.5% (inactive) and 30.3% (inactive). Moreover, the growth with MALME-3M melanoma was 91.5% (inactive); in the assay on MDA-MB-231 breast, 97.7% (inactive) and 89.5% (inactive); in the assay on RXF 393 renal it was 103% (inactive); in the assay with SF-268 CNS, 104% (inactive) and 98.5% (inactive); in the assay on SF-295 CNS, 94.8% (inactive) and 96.3% (inactive); with SF-539 CNS, 91.7% (inactive) and 84.5% (inactive). Also, the growth with UACC-257 melanoma was 102% (inactive) and 96.8% (inactive); in the assay with M14 melanoma, 91.6% (inactive) and 91.5% (inactive).

Consider `Cc1cccc(/C=C\C(=O)c2ccc(Cl)cc2)c1`, for which the growth with NCI-H23 lung is 93.9% (inactive) and 102% (inactive); in the assay on NCI-H226 lung it was 112% (inactive) and 100% (inactive); with NCI-H322M lung, 103% (inactive) and 92.6% (inactive); with HOP-62 NSCLC it was 109% (inactive) and 113% (inactive); in the assay on NCI-H460 lung it was 110% (inactive) and 102% (inactive); with HOP-92 NSCLC it was 82.3% (inactive). For the same molecule, the growth in the assay on NCI-H522 lung was 94.2% (inactive); in the assay with 786-0 renal, 82% (inactive) and 74.2% (inactive); with COLO 205 colon, 121% (inactive) and 111% (inactive); in the assay on DU-145 prostate it was 114% (inactive) and 96.5% (inactive); with K-562 leukemia, 77% (inactive) and 20.5% (inactive); in the assay with MALME-3M melanoma it was 92.5% (inactive). Further, the growth is 97.6% (inactive) and 116% (inactive) in the assay on MDA-MB-231 breast; 112% (inactive) and 97.8% (inactive) in the assay on RXF 393 renal; 102% (inactive) and 92.5% (inactive) in the assay with SF-268 CNS; 161% (inactive) and 93.9% (inactive) with SF-295 CNS; 101% (inactive) in the assay on SF-539 CNS; 105% (inactive) and 109% (inactive) with UACC-257 melanoma. For the same molecule, in the assay on M14 melanoma, the growth was 94.3% (inactive) and 91.1% (inactive).

In the case of `Cc1ccc(S(=O)(=O)NCN2C(=O)c3ccccc3C2=O)cc1`, the growth in the assay with NCI-H23 lung was 103% (inactive); in the assay with NCI-H226 lung it was 115% (inactive); in the assay on NCI-H322M lung, 105% (inactive); in the assay on HOP-62 NSCLC, 112% (inactive); in the assay with NCI-H460 lung it was 113% (inactive); in the assay with HOP-92 NSCLC, 109% (inactive). The growth is 103% (inactive) with NCI-H522 lung; 99% (inactive) in the assay with A549/ATCC NSCLC; 103% (inactive) in the assay with 786-0 renal; 125% (inactive) in the assay with DU-145 prostate; 106% (inactive) in the assay on K-562 leukemia; 133% (inactive) in the assay with MALME-3M melanoma. Also, the growth in the assay with MDA-MB-231 breast was 117% (inactive); with RXF 393 renal, 121% (inactive); in the assay with SF-268 CNS it was 106% (inactive); in the assay with SF-295 CNS, 100% (inactive); in the assay with SF-539 CNS it was 112% (inactive); in the assay with UACC-257 melanoma, 104% (inactive). Further, the growth in the assay with M14 melanoma was 109% (inactive).

For the molecule `Fc1ccccc1Nc1n[nH]c(=S)s1`, the growth is 108% (inactive) in the assay on NCI-H23 lung; 107% (inactive) in the assay on NCI-H226 lung; 128% (inactive) in the assay with NCI-H322M lung; 108% (inactive) in the assay on HOP-62 NSCLC; 109% (inactive) with NCI-H460 lung; 100% (inactive) in the assay on HOP-92 NSCLC. Moreover, the growth in the assay with NCI-H522 lung is 108% (inactive); in the assay on 786-0 renal, 101% (inactive); in the assay with COLO 205 colon it was 108% (inactive); with DU-145 prostate, 110% (inactive); in the assay with K-562 leukemia it was 107% (inactive); in the assay with MALME-3M melanoma, 127% (inactive). Further, the growth with MDA-MB-231 breast is 109% (inactive); with RXF 393 renal it was 116% (inactive); in the assay on SF-268 CNS it was 91.5% (inactive); in the assay on SF-295 CNS, 126% (inactive); with SF-539 CNS, 105% (inactive); in the assay with UACC-257 melanoma, 103% (inactive). Also, in the assay with M14 melanoma, the growth was 109% (inactive).

On to `O=C(/C=C/c1ccccn1)c1ccccc1O`, for which the growth was 73.9% (inactive) and 81.3% (inactive) in the assay on NCI-H23 lung; 93.2% (inactive) and 97.3% (inactive) in the assay on NCI-H226 lung; 100% (inactive) and 113% (inactive) in the assay on NCI-H322M lung; 79.5% (inactive) and 72.2% (inactive) in the assay on HOP-62 NSCLC; 65.2% (inactive) and 101% (inactive) in the assay on NCI-H460 lung; 75.5% (inactive) and 34.2% (inactive) in the assay with HOP-92 NSCLC. Besides, the growth in the assay on NCI-H522 lung is 67.8% (inactive) and 28.4% (inactive); with A549/ATCC NSCLC, 55.3% (inactive) and 79.7% (inactive); in the assay with 786-0 renal, 90.6% (inactive) and 91.4% (inactive); with COLO 205 colon, 63.6% (inactive) and 65.4% (inactive); with DU-145 prostate, 76.4% (inactive) and 71% (inactive); in the assay with MALME-3M melanoma, 70.1% (inactive) and 107% (inactive). The growth was 70.4% (inactive) and 95.9% (inactive) with MDA-MB-231 breast; 31.8% (inactive) and 56.4% (inactive) in the assay on RXF 393 renal; 72.4% (inactive) and 61.6% (inactive) in the assay with SF-268 CNS; 68.9% (inactive) and 91.6% (inactive) in the assay on SF-295 CNS; 42.1% (inactive) and 80.9% (inactive) with SF-539 CNS; 49.9% (inactive) and 84.9% (inactive) with UACC-257 melanoma. Also, the growth with M14 melanoma was 72.5% (inactive) and 82.3% (inactive).
